High-throughput results (PubChem)
HCV inh – inhibitors of hepatitis C virus infection; Huh7.5.1 HCVcc-Cre infection, luciferase reporter, 44 h; Potency, µM (highest dose often 41.8 µM), inactives show top-dose activity change, negative = inhibition, usual class: inhibitors; 340,000 compounds, 3.4% hits; AID 651820; also: potency is read from the fitted curve at half-maximal effect; % is scaled to controls: 0 for no effect and ±100 for the full control effect
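Cells seeded at 1,000/well and cultured 4 h, then compounds added followed by HCVcc-Cre virus (~0.5 moi). After 44 h further culture, luciferase substrate was added, plates held 15 min at room temperature, and luminescence read for 15 sec.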
Pf growth 96h – P. falciparum growth inhibition at 96 hours. P. falciparum luciferase reporter growth, 96 h. Potency, µM (highest dose often 28.7 µM), without a hit: at the top dose activity change, negative = inhibition, usual class: inhibitors. 320,000 compounds, 6.9% hits. AID 504834; also: potency is read from the fitted curve at half-maximal effect; % is scaled to controls: 0 for no effect and ±100 for the full control effect
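Parasite growth measured via integrated firefly luciferase reporter in P. falciparum. Infected erythrocytes at 2% hematocrit, 0.05% parasitemia final were treated 96 hours at 37 C under 5% CO2, and luminescence was read.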
AMA1-RON2 inh – inhibitors of Plasmodium falciparum AMA1-RON2 interaction | Potency, µM (titrated, usually from 58.2 µM), for inactives: at the top dose activity change, negative = inhibition, actives largely listed as inhibitors | AlphaScreen AMA1-biotinylated RON2 peptide binding | 360,000 compounds, 0.2% hits;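 also: potency is read from the fitted curve at half-maximal effect; 0% = vehicle wells and -100% = peptide control; nearly all actives have a fitted effect of over 45% in size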
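AMA1 (3D7) with his tag at 25 nM final met compounds first, then biotinylated RON2 peptide at 25 nM; detection used donor plus acceptor beads, 10 µg/mL apiece, read by AlphaScreen after 30 min at room temperature.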
CHX counter – affects cycloheximide protein synthesis inhibition readout, counter-screen. max response, %. cell reporter, cycloheximide protein synthesis inhibition counterscreen. 300,000 compounds, 12% hits; in the data active = max response mostly above about 13%, no sharp cut-off; inactive = mostly below about 14%; also: read at 38.3 µM for the half of the compounds with a filed dose; 0% is about no effect
Shiga toxin inh – inhibitors of Shiga toxin in Vero cells; AID 2315; inhibition, % at 38.7 µM; Vero cells, Shiga toxin protein synthesis inhibition reporter; 290,000 compounds, 9.2% hits; in the data active = inhibition mostly above about 28%, no sharp cut-off; inactive = mostly below about 43%; also: 0% is about no effect
Pf growth 48h – P. falciparum growth inhibition at 48 hours (one generation); P. falciparum luciferase growth in erythrocytes, 48 h; Potency, µM (highest dose often 28.7 µM), for inactives: at the top dose activity change, negative = inhibition, actives largely listed as inhibitors; 310,000 compounds, 5.9% hits; also: potency is read from the fitted curve at half-maximal effect; % is scaled to controls: 0 for no effect and ±100 for the full control effect
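Cell-based growth assay: transgenic P. falciparum expressing firefly luciferase, cultured in red cells within RPMI 1640 containing 0.5% w/v Albumax, 24 mM bicarbonate and gentamycin. A drop in luciferase activity indicates inhibition.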
An asterisk follows results filed as active; i = inactive; ? = inconclusive; . = no result given; + = active, no number. In the library only some 21% were active in any assay of this set; here they are far more common. Unless noted, calls follow the shape of the dose curve; as a rule, active = well fitted curve in the direction sought with a large enough effect; inconclusive = small, poorly fitted or top-dose-only effect, or another doubt; inactive = no such curve, though single readings can be large; an effect the other way counts as inactive or inconclusive.

SMILES	HCV inh	Pf growth 96h	AMA1-RON2 inh	CHX counter	Shiga toxin inh	Pf growth 48h
CC(=O)c1ccc2c(c1)N(Cc1ccccc1Cl)C(=O)C(C)S2 (stereo unspecified)	.	.	10%	.	.	.
CC(=O)c1cccc(NC(=O)c2cc(S(=O)(=O)N3CCCCC3)ccc2N2CCOCC2)c1	.	.	10%	.	.	.
COC[C@@H]1CCCN1[C@@H]1CS(=O)(=O)N[C@H]1COCc1ccccc1	.	.	7%	.	.	.
COC(=O)c1cccc(NC(=O)c2ccco2)c1	11%	?	6%	-3	4	116%
CCOC(=O)N1CCN(C(=O)c2ccc3c(c2)N=C(CC)c2cc(C)ccc2S3)CC1	?	?	-2%	2	-12	?
CCn1c(SCc2nc(-c3ccccc3)no2)nnc1-c1ccco1	5%	?	-15%	10	11	?
COc1cc(C#N)ccc1OCC(=O)N1CCc2ccccc2C1	-12%	-7%	-4%	-3	-1	-6%
O=C(NCc1ccc(F)cc1)N1[C@H]2CC[C@@H]1C=C(c1ccc(F)cc1OCc1ccccc1)C2	.	.	6%	.	.	.
Cc1ccc(-c2cc(C(F)F)n3ncc(C(=O)N4CCN(c5cccc(C)c5C)CC4)c3n2)cc1	32µM*	-9%	9%	-1	-21	-15%
CCN(C(=O)CSc1ncccn1)c1c(N)n(Cc2ccccc2)c(=O)[nH]c1=O	4%	2%	12%	.	.	?
O=C1CCC([N+](=O)[O-])C(c2ccc(-c3ccccc3)cc2)N1 (stereo unspecified)	7%	.	-8%	.	.	.
COc1ccccc1OCC(=O)Nc1cc(Cl)ccc1Oc1ccccc1	35%	31%	-12%	-1	-7	-76%
CN(C1CCCCC1)S(=O)(=O)c1ccc(S(=O)(=O)N(CC(=O)Nc2ccccc2)C2CC2)cc1	9%	?	-3%	3	21	80%
NNc1nc2ccc(Cl)cc2s1	?	0%	20%	42*	83*	84%
COc1ccc(OCCn2c(C)c(/C=N/n3cnnc3)c3ccccc32)cc1	-17%	12µM*	2%	-1	-19	?
O=[N+]([O-])c1ccc(N2CCN(CCOc3nonc3-c3ccccc3)CC2)c(Cl)c1	6.3µM*	?	2%	15	-3	10%
Cc1ccc([N+](=O)[O-])cc1N=C(c1ccc([N+](=O)[O-])cc1)N1CCOCC1	5%	8.3µM*	-3%	5	2	?
Cc1n[nH]c(C)c1N1C(=O)c2cccc3c(N4CCCCCC4)ccc(c23)C1=O	-2%	?	8%	1	-19	?
C=CCn1c2ccccc2c2nnc(SCCN3CCCCC3)nc21	-26%	10µM*	8%	5	.	?
O=C(Nc1ccc2oc(-c3ccncc3)nc2c1)c1ccc(Br)o1	-10%	26%	-1%	-5	-10	39%
Cc1ccc2nc(-c3ccc(NS(C)(=O)=O)cc3)cc(-c3ccccc3)c2c1	?	?	-9%	-4	-18	?
CCOP(=O)(OCC)c1nc(-c2cccc3ccccc23)oc1NCCc1ccc(OC)cc1	0%	?	35%	-1	-18	15µM*
Cc1cccc2sc(N(CCCN(C)C)C(=O)CCc3ccccc3)nc12	10µM*	1.9µM*	?	-5	-12	?
Cc1ccc(OC(F)F)c(NC(=O)Nc2ccc3c(c2)OCO3)c1	?	13%	-8%	-4	-10	19%
CCCOc1ccc(/C=C/C(=O)N2CCN(C(=O)c3ccco3)CC2)cc1OC	.	.	-15%	.	.	.
SMILES	HCV inh	Pf growth 96h	AMA1-RON2 inh	CHX counter	Shiga toxin inh	Pf growth 48h
CSCC(=O)Nc1nc(-c2ccc3c(c2)OCCO3)cs1	2%	332%	-21%	51*	119*	i
Nc1nc2n(n1)C(=O)CC(c1ccccc1)N2 (stereo unspecified)	-4%	9.3µM*	12%	-3	-12	16%
Cc1ccc(-c2ccc([C@H]3[C@@H]4C=CCC[C@@]4(C)C(=O)N3Cc3ccccc3)c(F)c2)cc1	-14%	13µM*	-19%	1	-4	?
Nc1ccc(-c2cn3cccnc3n2)cc1	22%	62%	-2%	17*	76	73%
O=S(=O)(c1c(F)cccc1F)N1CCCC2CCCCC21 (stereo unspecified)	?	-30%	19%	.	.	?
Cn1c(SCC(=O)c2ccc3c(c2)OCCO3)nnc1C(F)(F)F	7%	-6%	-14%	22*	34	81%
CCn1c2ccccc2c2cc(NC(=O)CC(C)=O)ccc21	13µM*	-26%	0%	-4	11	-6%
O=c1[nH]ccc2c(S(=O)(=O)N3CCCNCC3)cccc12	.	.	.	-5	-5	.
COC(=O)c1cccc(CC2(C)C(=O)Nc3cc(-c4ccccc4Cl)ccc32)c1 (stereo unspecified)	.	.	-4%	.	.	.
Cc1nnc(SCC(=O)N(C)CC(=O)Nc2ccc(F)cc2)n1Cc1ccccc1	-3%	-30%	1%	6	-19	9.3µM*
CC1CC(C)(C)NC(=S)N1CCC(=O)N1CCc2ccccc21 (stereo unspecified)	14%	?	-5%	6	19	?
Cc1cccc(C)c1N1CCN(C(=O)Nc2ccc3c(c2)OCCO3)CC1	?	-24%	-27%	45*	56*	-15%
O=C(NC(=S)NCCC1=CCCCC1)c1cncc(Br)c1	-2%	14%	44%	18*	+	8%
O=[N+]([O-])c1ccc(-n2cnc3ccccc32)c([N+](=O)[O-])c1	?	38%	-5%	-1	-3	?
CCN(C(=O)c1ccc(S(=O)(=O)N(C)C)cc1)C(C)C(=O)Nc1ccc(C)cc1 (stereo unspecified)	-19%	?	24%	-4	18	-47%
COc1c2c(c(CCC(=O)O)c3c1C=CC(C)(C)O3)OC(C)(C)C=C2	14%	.	5%	.	.	.
Cc1cccc(-c2cc(C(=O)Nc3cccnc3)c3ccccc3n2)c1	10%	?	-13%	10	-31	?
CCCCCNc1nc(NCCCO)c(C#N)c2c1CN(C)CC2	?	12µM*	-1%	-2	-3	.
COc1ccc(N(CC(=O)Nc2ccc(S(=O)(=O)N3CCOCC3)cc2)S(=O)(=O)c2ccccc2)cc1	4µM*	.	-2%	-1	23	10µM*
Cc1ccc(NC(=O)NCCCN2CCCC2=O)cc1Cl	5%	13%	-8%	31*	74*	37%
Cc1ccc2ccccc2c1NC(=O)Cn1nnc(-c2cccnc2)n1	14%	0.66µM*	?	-4	-1	25%
C=CCn1c2ccccc2c2n[nH]c(=S)nc21	-4%	?	109%	-2	-9	3%
c1csc(-c2nc(N3CCCCC3)no2)c1	-13%	193%	11%	37*	82*	189%
